Screening results: PubChem, The Scripps Research Institute Molecular Screening Center
FBW7 act: human FBW7 E3 ligase activation, primary screen; AlphaScreen FBW7–phospho-cyclin E peptide binding, activator screen; normalized activity (activation), % at 26.1 µM; 650,000 tested, 0.13% active; AID 1259310; in the data active = normalized activity above about 1.9%;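 also: purified mutant Fbw7 with reduced substrate affinity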
TEAD-YAP block: TEAD-YAP interaction inhibition | HEK-TIYL cells, TEAD-Gal4/YAP UAS-luciferase luminescence | inhibition, % at 9.12 µM | 640,000 tested, 1.4% active | AID 1259422; in the data active = inhibition above about 32%;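 also: 0% = median of test compound wells and 100% = reference inhibitor wells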
MITF primary: inhibitors of human MITF; O75030; AlphaScreen MITF homodimerization, bead proximity signal; inhibition, % at 2.6 µM; 650,000 tested, 0.91% active; AID 1259374; in the data active = inhibition above about 50%;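 also: 0% = vehicle wells with protein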
GPR151 ag: activators of human GPR151; activation, % at 11.2 µM; Q8TDV0; PathHunter beta-arrestin GPR151 cells, luminescence; 650,000 tested, 1% active; in the data active = activation above about 4.9%;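 also: 0% = median of compound wells and 100% = cells with positive control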
Target sequence (Q8TDV0 whole entry, looked up): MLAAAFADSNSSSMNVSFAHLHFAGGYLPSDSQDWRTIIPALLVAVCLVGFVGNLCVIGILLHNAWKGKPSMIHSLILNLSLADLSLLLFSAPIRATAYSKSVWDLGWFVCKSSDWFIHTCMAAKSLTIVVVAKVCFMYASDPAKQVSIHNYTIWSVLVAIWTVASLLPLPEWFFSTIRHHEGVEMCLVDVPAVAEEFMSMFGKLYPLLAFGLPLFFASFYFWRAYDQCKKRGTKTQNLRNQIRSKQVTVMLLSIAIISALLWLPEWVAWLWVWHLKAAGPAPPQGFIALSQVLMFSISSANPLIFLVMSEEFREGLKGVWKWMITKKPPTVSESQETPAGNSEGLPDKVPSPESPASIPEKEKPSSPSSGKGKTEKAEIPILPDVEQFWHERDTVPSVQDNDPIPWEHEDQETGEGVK
* marks the source's active call; other numbers are inactive results. Sampled rows, rich in hits. Any-hit rate of the full collection: about 3.4%.

SMILES	FBW7 act	TEAD-YAP block	MITF primary	GPR151 ag
O=c1c(CN2CCN(c3ccc(F)cc3)CC2)coc2ccccc12	0	6	17	1
CC(=O)c1ccc(N2C(=O)C3CCCCC3C2=O)cc1 (centres undefined)	0	-37	0	0
c1cc(-c2cncc(N3CCOCC3)c2)nc(Nc2ccc(-c3cnn(CCN4CCOCC4)c3)cc2)n1	1	96*	17	-1
COc1cccc2c1C(=O)c1c(O)c3c(c(O)c1C2=O)C[C@@](O)(C(C)=O)C[C@@H]3O[C@H]1C[C@H](N)[C@H](O)[C@H](C)O1	0	93*	23	-1
CCCC1=C(C(=O)OCC)C(c2cccc([N+](=O)[O-])c2)NC(=O)N1C (centres undefined)	0	-4	1	0
COc1ccc(C2Oc3c(OC)cccc3C3CC(c4cccc(OC)c4)=NN32)cc1 (centres undefined)	0	44*	0	-1
CC1=C(C)CC(C(=O)NC2CCCCCC2)C(C(=O)O)C1 (centres undefined)	0	-5	18	1
Cc1cc(C(F)(F)F)c(N)c(SCC(=O)Nc2nc3ccccc3s2)n1	0	65*	-3	1
Cc1ccccc1-c1cnnc(NCc2cc(-c3ccccc3)on2)n1	0	-3	18	-2
NC(=O)CSc1nnnn1-c1ccccc1F	2.4*	12	4	-2
Clc1ccc(-c2cn3c4ccccc4n(CCN4CCCCC4)c3n2)cc1	5.0*	4	-28	0
O=C(O)C1Nc2ccc(OC(F)(F)F)cc2C2C=CCC12 (centres undefined)	0	1	75*	0
CCC1=NN(C(=O)c2ccccc2O)C(O)(c2ccc(Cl)cc2)C1 (centres undefined)	0	-30	-6	1
COc1ccccc1C1/C(=C(/O)c2ccccc2)C(=O)C(=O)N1Cc1cccnc1 (centres undefined)	0	1	3	1
CCN(c1ccccc1)S(=O)(=O)c1ccc(NC(=O)c2ccccc2OC)cc1	0	4	11	-1
CC(=O)c1c(-c2ccccc2)[nH]c2ccccc12	0	46*	5	4
Cc1ccccc1CN1C(=O)CSc2ccc(C(=O)N3CCN(c4ccccn4)CC3)cc21	0	45*	4	3
O=C(NCc1nc(-c2ccccc2)no1)c1ccccc1Cl	0	-9	1	0
Cc1cc(N2CCCCC2)nc(NCCNC(=O)c2ccco2)n1	0	41*	-8	2
CC1CCN(C(c2ccncc2)c2ccc3cccnc3c2O)CC1 (centres undefined)	0	20	89*	-3
COc1ccc(CCNc2cc(Nc3cnccn3)nc(N)n2)cc1	0	35*	-6	-1
Cc1ccc(NC(=O)N2CCOCC2)cc1	0	-3	-11	-1
O=C(Nc1ccc(S(=O)(=O)N2CCCCC2c2cccnc2)cc1)c1ccc([N+](=O)[O-])cc1 (centres undefined)	0	36*	10	0
CCOC(=O)C1CCN(Cc2nc3cc(OC)c(OC)cc3c(=O)[nH]2)CC1	0	18	7	0
C=CCn1c(=O)c2ccccc2n2c(SCC(=O)NC(=O)NCC(C)C)nnc12	0	2	7	-1
SMILES	FBW7 act	TEAD-YAP block	MITF primary	GPR151 ag
COc1ccc(NC(=O)c2sc3nc(N)c(C#N)cc3c2N)cc1	18*	-30	18	2
Cc1nc2c(ccc3nc(NC(=O)C4=COCCO4)sc32)s1	0	79*	-4	-6
CCCc1sc(NC(=O)c2ccc(C)cc2)c(C(=O)O)c1C	1	52*	14	-1
Cc1ccc(COc2ccc(CO)cc2Cl)cc1	0	33*	7	-1
COc1ccc(CC(=O)NCc2ccsc2)cc1	0	35*	6	2
COc1ccc(-c2csc(/C(C#N)=C\Nc3cc(OC)ccc3OC)n2)cc1	1	-3	12	-1
COc1ccc(-c2csc(N3N=C(C)C(N=Nc4ccc(C(N)=O)cc4)C3=O)n2)cc1 (centres undefined)	0	0	0	0
COc1ccccc1CN1CCC(C)CC1	0	-7	-4	0
Clc1ccccc1CSc1nn2cnnc2s1	0	55*	-4	0
CCOc1ccc(CNc2nc3nc(C)c(CC(=O)OC)c(=O)n3[nH]2)cc1	0	3	12	1
Fc1ccccc1-c1cnn2ccc(NCc3cccnc3)nc12	0	42*	13	0
Cc1cc(C=O)c(C)n1-c1ccc(C(=O)O)c(Cl)c1	0	10	70*	0
CC(C)(C)c1ccc(Oc2coc3cc(O)ccc3c2=O)cc1	1	64*	18	0
O=C1CCCN1CCCNc1nc(Nc2ccc(-n3ccnc3)cc2)nc2c1ncn2-c1ccsc1	0	61*	9	1
C=CCn1c(=O)c2ccccc2n2c(SCc3ccccc3C#N)nnc12	0	4	15	-2
Cc1nc(C)c(C(=O)NC(C)c2cnn(-c3ccccn3)c2C)s1 (centres undefined)	0	45*	-2	3
CC1=C(C(=O)OCC2CCCO2)C(c2cc3c(cc2Br)OCO3)NC(=O)N1 (centres undefined)	0	16	3	0
Cc1ccc(C(=O)c2ccc(N)cc2)cc1C	0	52*	34	2
O=C(Cn1ccc(=NCc2ccccc2)cc1)c1ccc(I)cc1	0	66*	-10	1
Cn1cccc1/C=C(\C(=O)c1ccccc1)N1C=CC=CC1=C(C#N)C#N	0	61*	-5	0
CCOc1ccccc1/C=C1/C(=O)N(c2ccc(I)cc2)N=C1C	0	24	6	-1
Cc1cccc(OCCCC(=O)Nc2nc3ccccc3[nH]2)c1	1	71*	6	2
Clc1ccc2nc(NCCN3CCOCC3)nc(-c3ccccc3)c2c1	0	38*	-4	0
O=C(NC1CC1)c1ccc2nc(-c3ccco3)c(-c3ccco3)nc2c1	-1	9	71*	0
O=C(NCC(O)c1ccccc1)c1cccc(Cl)c1 (centres undefined)	0	-54	-5	-2
CN(C)c1ccc(C(=O)Nc2ccccc2F)cc1	0	74*	-4	-9
CCOC(=O)CC(NS(=O)(=O)c1ccc(C)cc1)c1ccc(OCC)cc1 (centres undefined)	0	11	8	-1
Cc1ccc(Cl)c2sc(N3CCN(C(=O)C4=COCCO4)CC3)nc12	0	6	-3	0
O=C(COc1ccccc1)Nc1ccc(N2CCC(NCc3ccccc3)CC2)cc1	0	34*	10	1
COc1cc(OC)cc(C(=O)c2ccc(C(=O)Nc3cc(C(C)C)c(O)cc3C)cc2)c1	0	47*	-1	0
